The values that follow come from ChEMBL document CHEMBL3433997, “St. Jude Leishmania screening dataset” (2016).

Structures are written as SMILES. Several values for one entry are separate records, joined by “and”; a condition that tells them apart may be missing. Identical values can stand only once.

Holding throughout (assay type): functional
Experiment [1] has as its target Solute carrier family 2, facilitated glucose transporter member 1 (Homo sapiens) (UniProt P11166). Put plainly: ST_JUDE_LEISH: Cytotoxicity at 2uM final concentration against transgenic Leishmania Mexicana promastigotes LmGLUT1 that are glucose transport deficient and complemented with the human glucose transporter GLUT1. Activity is measured by DNA content using SYBR green in vitro.

The target in experiment [2] is Hexose transporter 1 (Plasmodium falciparum) (UniProt O97467). Put plainly: ST_JUDE_LEISH: Cytotoxicity at 2uM final concentration against transgenic Leishmania Mexicana promastigotes LmPfHT that are glucose transport deficient and complemented with the Plasmodium falciparum hexose transporter. Activity is measured by DNA content using SYBR green in vitro.
Experiment [3] addresses Glucose transporter (Leishmania mexicana) (UniProt O61059). As to the kind of experiment: ST_JUDE_LEISH: Cytotoxicity at 2uM final concentration against transgenic Leishmania Mexicana promastigotes LmGT2 that are glucose transport deficient and complemented with the L. Mexicana glucose transporter 2. Activity is measured by DNA content using SYBR green in vitro.

Solute carrier family 2, facilitated glucose transporter member 1 (Homo sapiens), sequence (P11166 whole entry): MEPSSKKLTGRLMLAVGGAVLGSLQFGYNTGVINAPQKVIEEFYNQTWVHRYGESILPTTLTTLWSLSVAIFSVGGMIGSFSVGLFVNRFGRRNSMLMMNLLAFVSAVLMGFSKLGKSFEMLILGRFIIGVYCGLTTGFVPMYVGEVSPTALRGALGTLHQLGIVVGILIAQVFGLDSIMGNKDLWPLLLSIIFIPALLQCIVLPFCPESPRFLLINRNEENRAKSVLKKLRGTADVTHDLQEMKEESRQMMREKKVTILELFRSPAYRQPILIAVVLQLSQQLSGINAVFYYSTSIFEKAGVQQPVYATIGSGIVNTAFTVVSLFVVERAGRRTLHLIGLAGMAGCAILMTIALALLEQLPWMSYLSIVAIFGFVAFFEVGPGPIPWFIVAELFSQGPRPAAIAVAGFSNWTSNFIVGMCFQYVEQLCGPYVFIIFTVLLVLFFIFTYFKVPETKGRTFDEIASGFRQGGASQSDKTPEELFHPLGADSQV

In general, inhibition refers to the change of the read-out against control, counted positive when it falls. As for `O=C(C=Cc1ccc(C(=O)Nc2ccc(C3=NCCN3)cc2)cc1)Nc1ccc(C2=NCCN2)cc1`, the inhibition was determined as 5.16% in experiment [1], 5.38% in experiment [2] and 5.13% in experiment [3].

Consider `CCN1CCC(NCc2ccc(-c3ccc(Cl)cc3)cc2)CC1`, for which the inhibition in experiment [1] was 23.6%; in experiment [2], 11%; in experiment [3] it was 7.91%.

Turning to `CCNc1cc(C(=O)N[C@@H](Cc2ccccc2)[C@H](O)CN[C@H](C)C(C)(C)C)cc(N2CCCCS2(=O)=O)c1`, the inhibition in experiment [1] was 2.2%; in experiment [2], 1.95%; in experiment [3] it was 2.33%.

Take `c1ccc(Oc2ccc(Nc3ccnc4cc(-c5cccc(CN6CCOCC6)c5)ccc34)cc2)cc1`: the inhibition is -0.77% in experiment [1], 0.67% in experiment [2] and 1.46% in experiment [3].

Turning to `COc1ccc(O)c(C(=O)NCCc2ccc(OC)c(-c3ccc(C(C)(C)C)cc3)c2)c1`, the figures for the inhibition in experiment [1], in experiment [2] and in experiment [3] were 4.08%, 5.01% and 4.69%, respectively.

Regarding `Cc1cccc(-c2c(C)nc(N)nc2N)c1`, the inhibition in experiment [1] was 4.96%; in experiment [2], 2.06%; in experiment [3], 1.08%.

For `COc1ccc2nccc([C@H](O)CN3CCC(NCc4cc(C)c5c(c4)OCCO5)CC3)c2n1`, the inhibition is 5.84% in experiment [1], 8.31% in experiment [2] and -2.32% in experiment [3].

As for `COc1ccc(Cc2cccc(C(C(=O)NCc3cc(Cl)cc(Cl)c3)N3CCN(C)CC3)c2)cc1` (configuration not stated), the figures for the inhibition in experiment [1], in experiment [2] and in experiment [3] were -1.02%, -1.26% and 0.4%, respectively.

Consider `COc1ccc(COc2cc(NCCCN)nc3ccccc23)cc1`, for which the values for the inhibition in experiment [1], in experiment [2] and in experiment [3] were 4.66%, 6.16% and 4.46%, respectively.

Consider `CCCCc1cc(N2CCC(NC(C)=O)C2)nc(Nc2ccc(C)cc2)n1` (configuration not stated), for which the inhibition in experiment [1] was 10.9%; in experiment [2], 2.45%; in experiment [3], 5.78%.

Consider `CCCc1cc(NCC)nc(Nc2ccc(C)cc2)n1`, for which the results for the inhibition in experiment [1], in experiment [2] and in experiment [3] were 23.6%, 7.16% and 4.06%, respectively.

On to `Cc1cccc2nc(-c3ccc(-c4cccc(CN5CCCC(O)C5)c4)s3)[nH]c12` (configuration not stated), for which the values for the inhibition in experiment [1], in experiment [2] and in experiment [3] were 3.6%, 4.83% and 2.93%, respectively.

On to `N#Cc1ccc(NC(=O)NC2CCN(CCCCCNC(=O)/C=C/c3ccc(Cl)c(Cl)c3)CC2)cc1`, for which the inhibition amounted to 3.11% in experiment [1], 3.17% in experiment [2] and 6.31% in experiment [3].

Consider `O=[N+]([O-])c1cccc(NC(=S)N2CCCN(Cc3ccc(C(F)(F)F)cc3)CC2)c1`, for which the inhibition in experiment [1] was 2.92%; in experiment [2], 4.79%; in experiment [3], 3.25%.

On to `Cc1cc(N/N=C/c2ccccc2[N+](=O)[O-])c2ccccc2n1`, for which the inhibition came to 3.96% in experiment [1], 5.28% in experiment [2] and 2.51% in experiment [3].

Regarding `O=C(Nc1ccc([N+](=O)[O-])cc1)Nc1nc2ccc(Cl)cc2s1`, the inhibition in experiment [1] amounted to 5.09%; in experiment [2], 4.52%; in experiment [3] it was 1.81%.

In the case of `O=S(=O)(Nc1cc2c(cc1O)CCN(C1CCC1)CC2)c1ccc(Oc2ccc(F)cc2)cc1`, the inhibition in experiment [1] turned out to be 2.05%; in experiment [2], 1.02%; in experiment [3], 0.51%.

Turning to `COc1cc2nc(N3CCC(CNC(=O)/C=C/c4cccc(C)c4)CC3)nc(N)c2cc1OC`, the inhibition in experiment [1] was 7.71%; in experiment [2], 0.18%; in experiment [3], -0.03%.

As to `Cc1ccc(C2CCN(CCCCNC(=O)c3ccc(-c4ccc(C#N)cc4)cc3)CC2)c(O)c1`, the inhibition in experiment [1] came to 7.24%; in experiment [2], 7.29%; in experiment [3] it was 7.94%.

As to `CN(C(=O)c1ccccc1)C1c2cc(C#N)ccc2OC(C)(C)C1O` (configuration not stated), the figures for the inhibition in experiment [1], in experiment [2] and in experiment [3] were 0.42%, 0.76% and 0.38%, respectively.

For `CC(=O)c1c[nH]c2ccc(/C=C/C(=O)NC3CCC(CCN4CCc5ccc(C#N)cc5CC4)CC3)cc12` (configuration not stated), the results for the inhibition in experiment [1], in experiment [2] and in experiment [3] were 19.5%, 14.9% and 18.9%, respectively.

In the case of `O=C(Cn1c2ccccc2c(=O)c2ccc(Cl)cc21)Nc1ccc(C(F)(F)F)cc1`, the inhibition in experiment [1] was -0.52%; in experiment [2], -1.32%; in experiment [3] it was -1.59%.

For the compound `CCCCc1cc(NCc2ccncc2)nc(Nc2ccc(C)cc2)n1`, the inhibition amounted to 15.4% in experiment [1], 5.93% in experiment [2] and 2.33% in experiment [3].

`Cc1ccc(S(=O)(=O)N(CCCN2CCN(C)CC2)Cc2csc(-c3ccc(CNCc4ccccc4)cc3)n2)cc1`: the inhibition in experiment [1] turned out to be 9.12%; in experiment [2] it was 7.67%; in experiment [3], 9.91%.

Take `COC(=O)c1cccc(CNCc2ccc(-c3cccc(-c4nc5ccccc5[nH]4)c3)cc2)c1`: the inhibition in experiment [1] was -2.56%; in experiment [2], -1.88%; in experiment [3] it was 0%.

As to `CC[C@H](NC(=O)c1c(CCCN2CCN(c3ccccc3)CC2)c(-c2ccccc2)nc2cc(O)ccc12)c1ccccc1`, the figures for the inhibition in experiment [1], in experiment [2] and in experiment [3] were 7.88%, 6.19% and 10.9%, respectively.

With `N#Cc1cccc(Nc2cc(C(F)(F)F)nc(Nc3ccccc3)n2)c1`, the values for the inhibition in experiment [1], in experiment [2] and in experiment [3] were 15.4%, 11.3% and 6.45%, respectively.

As for `CCn1c(-c2nonc2N)nc2c(-c3cccc(NC(=O)Nc4ccc(C#N)cc4)c3)ncc(OCCCN)c21`, the results for the inhibition in experiment [1], in experiment [2] and in experiment [3] were 1.92%, -0.33% and 2.67%, respectively.

Regarding `CC[C@]1(C)C[C@@H](NC(=O)NC(=O)c2ccc(OC)cc2)[C@]2(C)[C@H](C)CC[C@]3(CCC(=O)[C@H]32)[C@@H](C)[C@@H]1OC(=O)NC(=O)c1ccc(OC)cc1`, the inhibition in experiment [1] came to 7.7%; in experiment [2], 5.47%; in experiment [3] it was 7.04%.

As to `NC1CCN(c2nc(NCCCc3ccc(O)cc3)nc(NCc3ccccc3-c3ccc(C(F)(F)F)cc3)n2)CC1`, the inhibition in experiment [1] worked out at 1.49%; in experiment [2] it was 2.87%; in experiment [3], 3.83%.

For `COc1ccc2ncc(F)c(C(O)CN3CCC(NCc4ccc5c(n4)NC(=O)CO5)CC3)c2c1` (configuration not stated), the inhibition in experiment [1] is -0.67% and 5.77%; in experiment [2], 2.57% and 4.56%; in experiment [3] it was -3.55% and 1.93%.

As for `CCc1cc(-c2n[nH]c(C(F)(F)F)c2-c2ccccc2)c(O)cc1OC`, the inhibition in experiment [1] was 2.03%; in experiment [2], 1.54%; in experiment [3], 2.44%.

Consider `Cc1cc(C)c(C(=O)Nc2n[nH]c3nnc(-c4cccc(F)c4F)cc23)c(C)c1`, for which the inhibition in experiment [1] was 0.09%; in experiment [2], -0.09%; in experiment [3], 0.28%.

Turning to `O=C(O)c1ccc(NC(=O)C2CC(=O)N(Cc3ccc(Cl)cc3)C(=Nc3ccc(Cl)cc3)S2)cc1` (configuration not stated), the inhibition in experiment [1] came to 2.23%; in experiment [2], 2.86%; in experiment [3] it was 1.01%.

As for `COc1ccc2nc(C)cc(N/N=C/c3ccccc3[N+](=O)[O-])c2c1`, the inhibition was 2.3% in experiment [1], 2.99% in experiment [2] and -0.41% in experiment [3].

With `CCOC(=O)c1c(CNc2ccncc2)n(C)c2cc(Br)c(OC(C)=O)cc12`, the inhibition in experiment [1] was -0.11%; in experiment [2], 2.99%; in experiment [3], 1.88%.

On to `CCc1cn2c3c(cc(C(=O)N[C@@H](Cc4ccccc4)[C@H](O)CNCc4ccc(C)cc4)cc13)N(C)S(=O)(=O)CC2`, for which the inhibition in experiment [1] is -0.24%; in experiment [2] it was 1.57%; in experiment [3], 0.38%.

On to `COc1ccc2nccc(N/N=C/c3ccc([N+](=O)[O-])cc3)c2c1`, for which the figures for the inhibition in experiment [1], in experiment [2] and in experiment [3] were -1.64%, -1.77% and 3.94%, respectively.

For the compound `O=C(NC1CCCCC1)C1CCCN(C(=O)c2ccc(O)c(-c3ccc(Cl)c(Cl)c3)c2)C1` (configuration not stated), the inhibition was 0.15% in experiment [1], 1.83% in experiment [2] and -0.03% in experiment [3].

As for `O=C(/C=C/c1ccc(C(F)(F)F)cc1)NCCCCCN1CCN(C(=O)Nc2ccc(F)c(Cl)c2)CC1`, the inhibition was 3.33% in experiment [1], 2.52% in experiment [2] and 0.69% in experiment [3].

Consider `CCN(CC)CCCC(C)Nc1c(-c2ccc(OC)cc2)cnc2ccccc12` (configuration not stated), for which the values for the inhibition in experiment [1], in experiment [2] and in experiment [3] were 2.85%, 3.79% and 0.36%, respectively.

In the case of `CCN(CC)CCCOC(=O)c1ccc2c(c1)-c1ccc(C(=O)OCCCN(CC)CC)c3cccc-2c13`, the inhibition is 6.8% in experiment [1], 3.93% in experiment [2] and 4.24% in experiment [3].

As for `Cc1[nH]cnc1-c1cccc(NC(=O)c2cc3ccccc3s2)c1`, the figures for the inhibition in experiment [1], in experiment [2] and in experiment [3] were -1.01%, -1.53% and -0.35%, respectively.

On to `NC1CCCN(Cc2ccc(-c3ccc(-c4nc5cc(F)ccc5[nH]4)s3)cc2)C1` (configuration not stated), for which the inhibition in experiment [1] is 2.77%; in experiment [2] it was 3.22%; in experiment [3], 3.45%.

`O=C(Nc1ccc(CCNC2=NCCN2)cc1)Nc1ccc(CCNC2=NCCN2)cc1`: the figures for the inhibition in experiment [1], in experiment [2] and in experiment [3] were 3.77%, 3.97% and 3.62%, respectively.

`NC(=O)c1cccc(C(=O)Nc2ccc(-c3cccc(-c4nc5cc(F)ccc5[nH]4)c3)cc2)c1`: the results for the inhibition in experiment [1], in experiment [2] and in experiment [3] were 0.18%, 0.01% and 0.23%, respectively.

Consider `O=C(NCC(NCCCNc1cc(=O)c2ccccc2[nH]1)c1cc(Br)cc(Br)c1)C1=CCCC1` (configuration not stated), for which the results for the inhibition in experiment [1], in experiment [2] and in experiment [3] were 3.18%, 4.82% and 5.79%, respectively.

As to `CS(=O)(=O)c1ccc2c(c1)CCN(CCC1CCC(NC(=O)C(=Cc3ccc(Cl)cc3Cl)c3ccc(-c4ccccc4)cc3)CC1)CC2` (configuration not stated), the inhibition was -0.33% in experiment [1], 3.12% in experiment [2] and 3.51% in experiment [3].

On to `Cc1[nH]c(C)c(-c2ccc(-c3cc(C(F)(F)F)cc(C(F)(F)F)c3)nc2)c(=O)c1Br`, for which the results for the inhibition in experiment [1], in experiment [2] and in experiment [3] were 4.9%, 5.44% and 5.42%, respectively.

Turning to `O=C(/C=C/c1ccc(Cl)c(Cl)c1)NC1CCC(CN2CCC(c3cc4ccccc4[nH]3)CC2)CC1` (configuration not stated), the inhibition in experiment [1] is 0.13%; in experiment [2], 2.67%; in experiment [3] it was 1.06%.

Consider `N=C(N)NN=Cc1ccc2c(ccc3ccccc32)c1`, for which the inhibition in experiment [1] worked out at 7.03%; in experiment [2], 8.19%; in experiment [3] it was 3.76%.

Consider `N=C(NCCCc1ccccc1)c1cccc(C(=N)NCCCc2ccccc2)n1`, for which the inhibition was -0.39% in experiment [1], -1.1% in experiment [2] and -0.17% in experiment [3].

As to `COc1ccc(C2=C(Nc3ccc4oc5ccccc5c4c3)c3ccccc3C2=O)cc1`, the inhibition in experiment [1] was 0.72%; in experiment [2], -0.17%; in experiment [3] it was 0.33%.

Regarding `COc1cccc(-c2ccc(O)c(CNCCc3cccc(F)c3)c2)n1`, the figures for the inhibition in experiment [1], in experiment [2] and in experiment [3] were -0.7%, 3.14% and 2%, respectively.
